PubChem BioAssay (NCI)
This is part of a sample that, as a whole, favours compounds with a hit. Of some 79,000 tested, about 15% had one in any assay. Rule as the data show it: active = growth inhibition above about 70%; inactive = the rest.

Tests used:
[1] = NCI Yeast Anticancer Drug Screen. Data for the rad50 strain (AID 155);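 also: 0% = growth of vehicle-only cultures of the same strain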; conditions: S. cerevisiae rad50 strain growth inhibition; at 50.0 µM; hits give high values
Procedure, shortened: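 DNA repair mutant yeast, compound exposure, growth read-out; inhibition is taken relative to vehicle.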

[2] = NCI Yeast Anticancer Drug Screen. Data for the mec2-1 strain (AID 157); conditions: S. cerevisiae mec2-1 strain, at 50.0 µM, hits give high values
Procedure, shortened: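 Growth inhibition is read against vehicle-treated controls after compound exposure of the mec2-1 yeast strain, which is defective in DNA damage repair or cell cycle control.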

[3] = NCI Yeast Anticancer Drug Screen. Data for the sgs1 mgt1 strain (AID 161);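 also: 0% = growth of cultures given vehicle only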; conditions: S. cerevisiae sgs1 mgt1 strain, at 50.0 µM, hits give high values
Procedure, shortened: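 This yeast growth screen uses a strain with defined DNA-repair lesions; compound-treated growth is compared with vehicle-treated growth.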

[4] = NCI Yeast Anticancer Drug Screen. Data for the cln2 rad14 strain (AID 165);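 also: 0% = growth equal to vehicle treated cultures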; conditions: S. cerevisiae cln2 rad14 strain, at 50.0 µM, hits give high values
Procedure, shortened: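 Growth inhibition, relative to vehicle-treated controls, is the read-out. The test organism is a yeast strain with defined genetic alterations, cln2 rad14.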

[5] = NCI Yeast Anticancer Drug Screen. Data for the bub3 strain (AID 167); conditions: S. cerevisiae bub3 mutant strain, at 50.0 µM, hits give high values
Procedure, shortened: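 In this screen, a yeast mutant lacking normal mitotic checkpoint function is challenged with compound. Relative growth versus vehicle gives the inhibition value.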

[6] = NCI Yeast Anticancer Drug Screen. Data for the mlh1 rad18 strain (AID 175); conditions: S. cerevisiae mlh1 rad18 strain growth inhibition; at 50.0 µM; hits give high values
Procedure, shortened: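 Cells of a genetically altered yeast strain, deficient in DNA damage repair, were treated with compound. Their growth was then compared with that of vehicle-treated cultures to give inhibition.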

Measured: growth inhibition

O=C1OC(/C=C/c2ccccc2)=NC/1=C\c1ccccc1Cl
inactive: [1] 29.8% | [2] 15.4% | [3] 35% | [4] 21.6% | [5] 17.4% | [6] 20.4%

O=C1OC(=O)C(Cl)=C1Cl
inactive: [1] 16.6% | [2] -10.5% | [3] 28.8% | [4] 10.7% | [5] 9.4% | [6] 22.3%

CCCC(=O)Nc1ccc(N=Nc2ccccc2)cc1
inactive: [1] 8.15% | [2] 43.4% | [3] 58.3% | [4] -15.9% | [5] 46.1% | [6] 57.5%

O=c1[nH]c2cc([N+](=O)[O-])ccc2nc1/C=C(\O)c1ccc(Cl)cc1
inactive: [1] -23.2% | [2] -22.8% | [3] -20.1% | [4] -9.15% | [5] -12.2% | [6] -36.7%

Clc1ccc(-c2nnc(C34CC5CC(CC(C5)C3)C4)o2)cc1
inactive: [1] -12.1% | [2] -8.65% | [3] -11.3% | [4] 2.3% | [5] -8.5% | [6] -18.6%

O=C(O)CNC(=O)NNc1ccccc1
inactive: [1] -4.75% | [2] -7.6% | [3] -11% | [4] 28.3% | [5] -10.3% | [6] -12.7%

C/C(Cc1ccccc1)=N\NS(=O)(=O)c1ccc(C)cc1
inactive: [1] 44.4% | [2] -2.15% | [3] 35.9% | [4] 8.85% | [5] 1.1% | [6] 34.6%

CN=C1Nc2ccc(Cl)cc2C(c2ccccc2)=NN1C
inactive: [1] 10% | [2] -19.4% | [3] 2.9% | [4] 11.3% | [5] 6.85% | [6] -12.6%

Cc1ccc(C2SCC(=O)N2c2ccc(-c3ccc(-n4c(-c5ccccc5)nc5ccccc5c4=O)cc3)cc2)cc1 (stereo unspecified)
inactive: [1] 14% | [2] 6% | [3] 33% | [4] -0.45% | [5] 45.8% | [6] 55.8%

C/C(CCC(=O)O)=N\NC(=O)COc1ccc(Cl)cc1Cl
inactive: [1] 31.4% | [2] -0.15% | [3] 18.6% | [4] 12.1% | [5] 14.8% | [6] 13.8%

CN(CC#N)[C@H]1CCC[C@]1(O)C#C[Si](C)(C)c1ccccc1
inactive: [1] 9.15% | [2] -19.8% | [3] 19.1% | [4] 30.9% | [5] 9.05% | [6] 1.55%

CSCCC(NC(=O)OC(C)(C)C)C(=O)NCCNc1ccc(NCCNC(=O)C(CCSC)NC(=O)OC(C)(C)C)c2c1C(=O)c1ccccc1C2=O (stereo unspecified)
inactive: [1] 19.4% | [2] 7.9% | [3] -24.2% | [4] 3.85% | [5] -9.5% | [6] -43.3%

C=CCc1cc(C)ccc1OC(=O)c1cc([N+](=O)[O-])cc([N+](=O)[O-])c1
inactive: [1] 2.85% | [2] -3.4% | [3] 4.55% | [4] -40% | [5] -6.6% | [6] 0.6%

O=C1OC(c2ccccc2)=N/C1=C\c1cccc2ccccc12
inactive: [1] -45.9% | [2] -36.6% | [3] -13.6% | [4] 0.35% | [5] -16.4% | [6] -31.1%

CS(=O)(=O)c1cc(=O)[nH]c(=O)[nH]1
inactive: [1] 0.55% | [2] 1.45% | [3] 18.2% | [4] 25.6% | [5] -0.9% | [6] 7.45%

Cc1cn(C)c2c1-c1c(cnn1-c1ccccc1)CC2
inactive: [1] 15.6% | [2] 3.75% | [3] 44% | [4] -2.4% | [5] 4.8% | [6] 23.4%

CCCCOc1ccc(Nc2c(C(=O)OCC)cnc3cc4c(cc23)OCO4)cc1
inactive: [1] -3.3% | [2] -9% | [3] -0.25% | [4] 8.2% | [5] -3.45% | [6] -9.4%

O=C1CCC(c2nc3ccccc3o2)C(=O)N1 (stereo unspecified)
inactive: [1] -5.1% | [2] -20.5% | [3] -10.6% | [4] 0.65% | [5] -11.2% | [6] -13.7%

O=C(O)c1[nH]c2ccccc2c(=O)c1-c1ccccc1
inactive: [1] 11.7% | [2] -31.5% | [3] 0.95% | [4] -14.3% | [5] 1.05% | [6] -19.4%

CCCCSC(N)=O
inactive: [1] -1.5% | [2] 0% | [3] -15.1% | [4] 10.7% | [5] 17.3% | [6] 11.2%

CC(O[Si](C)(C)C(C)(C)C)[C@H](NC(=O)OCC(Cl)(Cl)Cl)C(=O)O (stereo partly specified)
inactive: [1] -9.6% | [2] -27.8% | [3] -17.1% | [4] 26.1% | [5] -45% | [6] -14.8%
